Like-named read-outs stand apart in the source and are kept apart here. The whole screen tested about 13,000 compounds, of which about 3,200 (25%) showed an effect of 50% or more. The list shows a part of the results.
Test system: P. falciparum stage V gametocytes
Design: BacTiter-Glo ATP luminescence viability of purified stage V gametocytes in 384-well plates, per cent inhibition versus DMSO
Conditions: 48 h, 5 µM, inhibitor

SMILES	% Inhibition [%]	% Inhibition (% Inhibition) [%]
COc1cc(F)c2ncc(Cl)c([C@@H](O)CN3CCC(NCc4ccc5c(n4)NC(=O)CO5)CC3)c2c1 [TCMDC-135488]	20.51	–
COc1ccc(C(=O)N2CCC(C(=O)NC(C)c3ccc(-n4ccnc4)cc3)CC2)c2ccccc12 (stereo not drawn) [TCMDC-124603]	-15.82	–
N#Cc1ccc2nc(-c3ccccc3)[nH]c2c1 [TCMDC-137223]	19.91	–
Cc1ccc(O)cc1Nc1ccnc2cc(-c3csc(CN(C)CCN(C)C)n3)ccc12 [TCMDC-138458]	49.52	–
CO/C(=C/C=C/c1cc2cc(Cl)c(Cl)cc2[nH]1)C(=O)NC1CC(C)(C)N(C)C(C)(C)C1 [TCMDC-139097]	81.55	–
COc1ccc(NC(=O)c2ccc(Br)c(C)c2)cc1N1CCN(CCCc2c[nH]c3ccccc23)CC1 [TCMDC-139036]	49.59	–
COc1ccc2nccc(N3CCC(SCCNCc4ccc5c(n4)NC(=O)CS5)C3)c2n1 (centres unmarked) [TCMDC-134285]	-20.26	–
CC(=O)Nc1ccc(C(=O)Nc2cccc(-c3ccc(-c4nc5ccccc5[nH]4)cc3)c2)cn1 [TCMDC-136827]	76.21	–
Brc1cc(CNCCCNc2nc3ccccc3[nH]2)sc1Br [TCMDC-139801]	12.5	–
COc1cc2c(cc1S(=O)(=O)c1ccc(OCc3ccc(Cl)cc3)cc1)CCN(Cc1ccc(NC(C)=O)s1)CC2 [TCMDC-132326]	-7.841	–
Cc1cccc(C(=O)N2CCN(Cc3cccc(NC(=O)c4cccs4)c3)CC2)c1 [TCMDC-136328]	7.958	–
O=C(CNC(=O)c1ccc(O)cc1)Nc1ccc(-c2cccc(-c3nc4ccc(C(F)(F)F)cc4[nH]3)c2)cc1 [TCMDC-136817]	-15.92	–
NCCCOc1cnc(-c2ccccc2)c2nc(-c3nonc3N)n(CCc3ccccc3)c12 [TCMDC-136216]	116.7	–
Cc1[nH]nc2cc(Nc3ccnc(Nc4cccc(CN5CCOCC5)c4)n3)ccc12 [TCMDC-138632]	3.491	–
Oc1ccc2c(CNCCc3ccccc3)c(O)ccc2c1CNCCc1ccccc1 [TCMDC-137582]	-11.34	–
CC(C)CCNc1nc(NCc2ccccc2)c2cc(O)ccc2n1 [TCMDC-138436]	91.5	–
CN1CCN(c2ccc(Nc3ncc([N+](=O)[O-])c(Nc4ccccc4O)n3)cc2)CC1 [TCMDC-141372]	99.51	–
N#Cc1cccc(NC(=O)NC2CCN(CCCCCNC(=O)C3CC3c3ccc(Cl)c(Cl)c3)CC2)c1 (centres unmarked) [TCMDC-136250]	5.084	–
O=C(Nc1ccc(-c2nc3ccccc3[nH]2)cc1)C1CCN(Cc2ccccc2)CC1 [TCMDC-124891]	-65.72	–
COc1ccc(NC(=O)[C@H](CC(C)C)Nc2ccnc(Nc3ccccc3)n2)cc1 [TCMDC-134750]	-9.476	–
Cc1cc(NC(=O)Nc2ccc(I)c(OCCN(C)C)c2)ccc1Br [TCMDC-139108]	-4.695	–
COc1ccc(Cl)cc1NC(=O)Nc1cc(C)nc2ccccc12 [TCMDC-125497]	-49.54	–
COc1ccc(NC(=O)c2cc(NC(=O)C3(N)CC3)c(=O)n(Cc3ccc(C(N)=O)cc3)c2)cc1 [TCMDC-136554]	19.66	–
Cc1cccc2nc(-c3ccc(-c4ccc(CN5CCCC(N)C5)cc4)s3)[nH]c12.O=C(O)C(F)(F)F (stereo not drawn) [TCMDC-133864]	61.01	–
Cn1nccc1C(=O)NCCNCc1ccc(-c2ccc(-c3nc4cc(C(F)(F)F)ccc4[nH]3)s2)cc1.O=C(O)C(F)(F)F [TCMDC-133018]	-29.18	–
CN(C)c1ccc(CN2CCC(NC(=O)c3ccc(-c4ccc(N(C)C)cc4)s3)CC2)cc1 [TCMDC-134331]	56.81	–

SMILES	% Inhibition [%]	% Inhibition (% Inhibition) [%]
Cc1cc(NC(=O)NCCN2CCC(NS(=O)(=O)c3ccccc3F)CC2)c2ccccc2n1 [TCMDC-136137]	1.757	–
Cc1cc(N[C@@H](CC(C)C)C(=O)NCc2cccs2)nc(NCCc2cccs2)n1 [TCMDC-134815]	136.3	–
COCCN1CCC(N(CC2(O)CCN(c3ccc(C(F)(F)F)cc3)CC2)C(=O)Cn2c(SCc3cccc(F)c3F)cc(=O)c3ccccc32)CC1 [TCMDC-141629]	101.7	–
Cc1cccc(C)c1CNc1ccnc2ccccc12 [TCMDC-132169]	-38.56	–
CC[C@H]1CN2CC[C@H]1C[C@H]2[C@H](O)c1cc(N2CCCC(CO)C2)nc2ccc(OC)cc12 (stereo partly drawn) [TCMDC-141417]	-19.77	–
CCC(CC)NCc1c(O)ccc2c(CNC(CC)CC)c(O)ccc12 [TCMDC-137581]	-56.22	–
CCOCCCNc1sc(S(=O)(=O)c2ccccc2)nc1S(=O)(=O)c1ccc(C)cc1 [TCMDC-124750]	20.27	–
O=C(NC1CCCCC1)c1ccc(O)c(-c2cccc(C(F)(F)F)c2)c1 [TCMDC-140163]	-1.763	–
CNC(=O)c1cc(NCCCNCc2ccc(Cl)c(C(F)(F)F)c2)nc2ccccc12 [TCMDC-141082]	72.56	–
CCC(=Cc1cccc([N+](=O)[O-])c1)C(=O)NCC1CCN(c2nc(N)c3cc(OC)c(OC)cc3n2)CC1.Cl [TCMDC-138165]	19.29	–
CCOC(=O)c1c(C)n(-c2ccccc2)c2ccc(OC(=O)COc3ccc(Cl)cc3Cl)cc12 [TCMDC-124380]	-46.8	–
COc1ccc2ncc(F)c(CCN3CCC(CNC(=O)C(=O)c4c[nH]c5ccccc45)CC3)c2n1 [TCMDC-135874]	3.215	–
O=C(CC(=O)C(F)(F)F)c1ccccc1[N+](=O)[O-] [TCMDC-125884]	22.33	–
C=CCOc1ccc(C2C(C(=O)OC)=C(C)NC3=C2C(=O)c2ccccc23)cc1OC (centres unmarked) [TCMDC-125383]	-17.47	–
Cc1c(CNCCCNc2cc(=O)c3ccccc3[nH]2)sc(C(F)=C(F)F)c1Br [TCMDC-141189]	-2.633	–
Cc1nc(NCCCn2ccnc2)cc(-c2cncc(-c3ccc(OC(F)(F)F)cc3)c2)n1 [TCMDC-125423]	9.398	–
CN1CCN(C(=O)CN2CCC3(CCC2=O)NC(=O)c2ccccc2O3)CC1 (centres unmarked) [TCMDC-125378]	-32.42	–
Nc1nccc2ccc(-c3ccc(OCc4ccccc4)cc3)cc12 [TCMDC-133423]	12.93	–
O=C(Nc1ccc(CCNC2=NCCN2)cc1)Nc1ccc(CCNC2=NCCN2)cc1 [TCMDC-137205]	10.33	–
O=C(Nc1cccc(-c2cccc(-c3nc4ccccc4[nH]3)c2)c1)NC1CC1c1ccccc1 (centres unmarked) [TCMDC-133256]	–	3.053
COc1ccc(Cl)cc1NC(=O)CN(C)C(=O)c1cnn(-c2ccccc2)n1 [TCMDC-125457]	95.1	–
CN1C(=CC(=O)NC(=O)c2ccccc2)C(C)(C)c2ccccc21 [TCMDC-136649]	14.63	–
Cc1ccc(NC(=O)c2ccc(CN3CCCN(Cc4cccc(O)c4)CC3)cc2)cc1C [TCMDC-136427]	11.16	–
COc1ccc(-n2ccnc2SCC(=O)Nc2cc(C(F)(F)F)ccc2Cl)c(OC)c1 [TCMDC-123822]	7.482	–
COc1cccc(NC(=O)[C@H](C)n2c(=O)[nH]c3ccccc3c2=O)c1 [TCMDC-124998]	68.49	–
COc1ccc2nccc([C@@H](O)CN3CCC(NCc4cc5cccnc5[nH]4)CC3)c2n1 [TCMDC-140769]	87.86	–

SMILES	% Inhibition [%]	% Inhibition (% Inhibition) [%]
OC(CNCc1ccccc1OCc1ccccc1)c1cccc(Cl)c1 (centres unmarked) [TCMDC-140563]	-9.137	–
CSc1ccc2nccc(Nc3ccc(Oc4ccccc4)cc3)c2c1 [TCMDC-138375]	-18.84	–
Cc1ccc(C(=O)NCC2CCN(c3ccc(C(F)(F)F)cc3NC(=O)c3ccco3)CC2)cn1 [TCMDC-134179]	52.48	–
COc1cc2c(cc1OC)-c1cc(=Nc3c(C)cc(C)cc3C)n(C)c(=O)n1CC2 [TCMDC-125545]	16.19	–
Cc1cc(C(=O)Nc2ccc3c(c2)CCN3C2CCN(Cc3ccc(O)cc3)C2)no1 (centres unmarked) [TCMDC-135078]	-0.5259	–
O=c1cc(NCCCNCc2ccc(C(F)(F)F)s2)[nH]c2ccccc12 [TCMDC-140767]	-70.92	–
CC(C)C[C@@H](/C=N/N1CCOC1=O)NC(=O)[C@H](CC(C)C)NC(=O)c1ccc(F)cc1 [TCMDC-136186]	-17.2	–
CC(C)c1ccc(C=CC(=O)NC2CCC(CN3CCC(c4c[nH]c5ccccc45)CC3)CC2)cc1 (centres unmarked) [TCMDC-139936]	103.3	–
COc1ccc2nccc([C@@H](O)CN3CCC(NCc4cc5cccc(O)c5c(=O)[nH]4)CC3)c2c1 [TCMDC-141223]	13.37	–
CCCCCCCN(Cc1ccc(OC(C)(C)C(=O)OCC)cc1)C(=O)Nc1ccccc1OCC [TCMDC-137534]	46.34	–
O=S1(=O)NCc2ccc(Nc3nccc(Nc4ccc5c(cnn5Cc5ccccc5)c4)n3)cc21 [TCMDC-138840]	-68.79	–
COc1cccc(C=CC(=O)N(CCN)Cc2ccccc2)c1 [TCMDC-137725]	-7.766	–
Clc1cccc(Nc2ccc3c(N4CCCCC4)ncnc3n2)c1 [TCMDC-134937]	52.12	–
CO/C(=C\C=C\c1cc2cc(Cl)c(Cl)cc2[nH]1)C(=O)NC1CC2CCC(C1)N2C (centres unmarked) [TCMDC-139038]	73.28	–
N#Cc1ccc(NC(=NC2Cc3ccccc3C2)Nc2cccc(Cl)c2Cl)c(O)c1 [TCMDC-140223]	-11.72	–
COc1ccc(NC(=O)/C=C/c2ccccc2Cl)cc1OCCN1CCC(N2CCCCC2)CC1 [TCMDC-140698]	-6.505	–
CC(=O)c1ccc(-c2ccccc2)s1 [TCMDC-123882]	-10.02	–
N#Cc1cccc(COC(=O)C2=C(COc3ccccc3Cl)NC(=O)NC2c2c[nH]c3cnccc23)c1 (stereo not drawn) [TCMDC-136331]	5.465	–
CS(=O)(=O)Cc1ccc(Nc2nccc(-c3c(-c4cccc(NC(=O)c5c(F)cccc5F)c4)nn4ccccc34)n2)cc1 [TCMDC-135669]	-24.51	–
CCn1cc(C=C2Oc3c(ccc(O)c3CN3CCCCC3)C2=O)c2ccccc21 [TCMDC-124888]	37.53	–
O=C(Nc1ccc2nccc(N3CCN4CCC[C@H]4C3)c2c1)c1ccc(Cl)c(Cl)c1 [TCMDC-139628]	19.58	–
Cc1ccc(C(=O)NC2C(=O)NC2c2ccccc2)c(C)c1 (stereo not drawn) [TCMDC-131386]	4.246	–
CS(=O)(=O)c1ccc(CCNCc2ccc(-c3ccc(CN(C(=O)c4cccc(C#N)c4)C4CCN(Cc5ccccc5)CC4)cc3)nc2)cc1 [TCMDC-141518]	63.72	–
CCN(CC)CCCCOc1ccc2c(c1)C(=O)c1cc(OCCCCN(CC)CC)ccc1-2 [TCMDC-124163]	88.71	–
Oc1cc(Nc2ccnc3cc(-c4cccc(CN5CCCCC5)c4)ccc23)c(F)cc1Cl [TCMDC-138433]	38.27	–

Source: article PMC4552634, “A New Set of Chemical Starting Points with Plasmodium falciparum Transmission-Blocking Potential for Antimalarial Drug Discovery” (PLoS ONE, 2015)
